Laboratory results published in PubChem BioAssay (NCI).
Where “and” joins values, the source holds several entries; their conditions need not be identical. Identical values can stand only once. The panel holds about 83,000 compounds, 20% with a hit somewhere; the sample as a whole holds those more often.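 For each line, cells grew in 96-well plates with the test compound present at a single concentration for 48 hours.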 Values without a mark were called inactive. Calls of active or inactive are those of the source.

Each molecule was assayed on NCI-H226 lung (assay: NCI-60 one-dose screen, 48 h (100 = growth as untreated, 0 = no growth, -100 = all killed)). Details: 10 µM unless noted.
Procedure: Growth inhibition of the NCI-H226 human Non-Small Cell Lung tumor cell line is measured as a screen for anti-cancer activity. Cells are grown in 96 well plates and exposed to the test compound for 48 hours. Compounds are tested at a single concentration, which is 10^-5 M for most compounds. The reported endpoint is percent growth (GI% or GIPRCNT), where numbers from 0 - 100% represent growth inhibition, and numbers from -100% - 0 represent cell death. For example, a value of 40 represents 60% growth inhibition. A value of 0 means no net growth occurred over the course of the experiment. A value of -40 indicates 40% of cells at the beginning of the experiment died by the end of the experiment. A value of -100 means all cells are dead at the end of the experiment.
NCI-60 Human Tumor Cell Lines Screen was performed using the standard one-dose NCI protocol, which is described in more detail at https://dtp.cancer.gov/discovery_development/nci-60/default.htm.
Compounds with GIPRCNT values below 10 were considered active. Activity score was based on GIPRCNT using the following formula: […]
Score is 0 for GIPRCNT values of 100 or above, 50 for GIPRCNT values of 0, and 100 for GIPRCNT values of -100.

Structure (SMILES)	growth
CN1CCN(CCNc2nc(-c3cccc(NS(=O)(=O)c4cccc5c(N(C)C)cccc45)c3)cs2)CC1	66.3%
CCCCCCCCCC(=O)NC(C)(C)C(=O)N1CCC[C@H]1C(=O)N[C@@H](CC(C)C)C(=O)N[C@@](C)(CC)C(=O)N[C@@H](CCC(N)=O)C(=O)N[C@H](CCC(N)=O)C(=O)NC(C)(C)C(=O)NC(C)(C)C(=O)N[C@@H](CCC(N)=O)C(=O)N[C@H](CC(C)C)C(=O)N[C@H](CO)CC(C)C	-71.3% (active) and -31.6% (active)
COC(=O)c1cccc(NC2=CC(=O)C(C)=C(C)C2=O)c1	95%
Cc1ccc2c(n1)C(=O)C(Cl)=C(Nc1cccc(C(F)(F)F)c1)C2=O	73.3%
COc1cc(/C=C2/C(=O)Nc3ccc(Cl)cc32)ccc1OCc1ccc(Cl)cc1	95.7%
C#CCOc1ccc(-c2csc(NC(=O)C=C)n2)cc1NS(=O)(=O)c1cccc2c(N(C)C)cccc12	33.1%
CCCc1[nH]c(-c2cc(N)ccc2Cl)c2c1C(=O)CCCC2	98.1%
O=C(/C=C/c1cccc(Br)c1)c1cccc(OCCCCOc2cccc(C(=O)/C=C/c3cccc(Br)c3)c2)c1	103%
C=C(C)[C@@H]1CC[C@]2(C(=O)N3CCN(C)CC3)CC[C@]3(C)[C@H](CC[C@@H]4[C@@]5(C)CC[C@H](OP(=O)(OCC)OCC)C(C)(C)[C@@H]5CC[C@]43C)[C@@H]12	75.8%
N/C(=N\C(N)=N\c1nc2ccccc2s1)c1ccc(Cl)cc1	77.8%
COc1ccc(C(=O)c2c(N)c(C#N)cn2-c2ccc(Cl)cc2Cl)cc1	97.2%
O=C(CSc1nnc(-c2cccs2)n1-c1ccccc1)Nc1ccccc1	64.4%
Cc1ncn(-c2ccc(/C=N/Nc3ccnc4cc(Cl)ccc34)cc2)c1C	94.1%
O=C(Nc1cc(C(F)(F)F)cc(C(F)(F)F)c1)Nc1ccc2oc(=O)ccc2c1	18.8%
NC1=NC2(CCCC2)N(c2ccc(S(=O)(=O)Nc3nccs3)cc2)C(N)=N1	100%
CCOC(=O)c1c(NCC(=O)Nc2cccc([N+](=O)[O-])c2)sc(C(C)=O)c1C	-61.3% (active)
N#Cc1c(-c2ccc(F)cc2)cc(-c2c[nH]c3ccccc23)nc1-c1c[nH]c2ccccc12	94%
CC1(C)CC[C@]2(C(=O)O)CC[C@]3(C)C(=CC[C@@H]4[C@@]5(C)CC[C@H](NOCCCN)C(C)(C)[C@@H]5CC[C@]43C)[C@@H]2C1	90.3%
COc1ccc(NC2=C(Br)C(=O)C(C)=C(C)C2=O)cc1OC	88.2%
CNC(=O)c1cc(-n2ccc3cc(NC(=O)Nc4ccc(N5CCN(C)CC5)c(C(F)(F)F)c4)ccc32)ccn1	96.4%

Structure (SMILES)	growth
Cn1cc(-c2nnc(N)nc2-c2c[nH]c3ccc(Br)cc23)c2cc(Br)ccc21	112%
C#Cc1nc(/C=C/C(=O)NO)cs1	75.8%
COc1ccc(N2CCN(C3=C(Cl)C(=O)c4ncccc4C3=O)CC2)cc1	94%
O=C1Nc2cc(Cl)ccc2/C1=C\c1ccc(OCc2ccccc2)cc1	92.9%
CC1=C(C)C(=O)C(Nc2ccc3c(c2)OCCO3)=C(Br)C1=O	85.6%
O=C1CSC(c2cn(-c3ccccc3)nc2-c2ccc(Cl)cc2)N1c1ccccc1 (stereo not given)	98.4%
COc1ccc(C(C)=C(c2ccc(OCCN3CCCCCC3)cc2)c2ccc(OCCN3CCCCCC3)cc2)cc1	-46.1% (active)
CC(C)[C@H]1c2[nH]c3ccccc3c2C[C@H]2C(=O)N(CCCCCCC(=O)NO)CC(=O)N12	102%
CC1=C(C)C(=O)C(Nc2cccc(C(=O)OC(C)(C)C)c2)=C(Cl)C1=O	91.3%
COc1ccc(OC)c(CCn2cncc2-c2c[nH]c3ccc(Cl)cc23)c1	59.5%
COc1ccc(NC(=O)CCCCCCNC(=O)C(O)(O)C(F)(F)F)cc1	84.1%
COc1cc(C(=O)c2cc(C(C)=O)c3ccc(C)cn23)cc(OC)c1OC	66.3%
Nc1ncc(-c2ccc3ncnc(NCc4ccccc4)c3c2)cn1	33.9%
O=C(/C=C/c1cccc(C(F)(F)F)c1)Nc1cccc(C(F)(F)F)c1	64.2%
Clc1ccc(CSc2nnc(-c3ccc(Cl)cc3)n2-c2ccccc2)cc1	46.1%
CC(=O)/C(N=Nc1ccc2oc(=O)ccc2c1)=C(\C)O	42.6%
Cn1ncc2c(C(=O)c3ccc(F)cc3)nc(C(C)(C)C)nc21	101%
CCN1CCN(c2ccc(NC(=O)Nc3ccc4c(ccn4-c4ccnc(C(=O)NC)c4)c3)cc2C(F)(F)F)CC1	92.8%
O=C1[C@@H]2Cc3c([nH]c4ccccc34)[C@@H](c3ccc(Cl)cc3)N2C(=O)CN1C1CCN(Cc2ccccc2)CC1	72.5%
COc1cc(-c2nc(-c3ccccc3)[nH]c2-c2ccnc(NCCCNS(=O)(=O)c3ccc(C)cc3)n2)ccc1F	75.7%
